# Where a name gives a salt, the structure may show the parent alone.
# Tests used:
# Assay in all cases: Euclidean distance of Cell Painting phenotypic profile (signed KS, 77 features) to DMSO centroid (dimensionless distance); 5 or 10 uM (library dependent); higher = stronger phenotypic change vs DMSO (phenoactivity)
# Details in all cases: 48 h
# 786-O = test system: 786-O
# In short: (§1)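 Harmony extracted 77 features from 20X confocal images (9 fields/well) of stained cells, scoring each as a signed Kolmogorov-Smirnov statistic against same-plate vehicle wells. The cells, five cancer lines and a healthy fibroblast line, had received library compounds for 48 h at 10 or 5 uM depending on library, with 0.1% DMSO final. Phenoactivity is the Euclidean distance from each plate-position-corrected, correlation-weighted, top-dose replicate-averaged profile to the median vehicle profile.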
# A549 = test system: A549
# In short: as §1
# DU145 = test system: DU145
# In short: as §1
# FB = test system: FB
# In short: as §1
# HEPG2 = test system: HEPG2
# In short: as §1
# OVCAR4 = test system: OVCAR4
# In short: as §1
Structure (SMILES),Euclidean distance (786-O),Euclidean distance (A549),Euclidean distance (DU145),Euclidean distance (FB),Euclidean distance (HEPG2),Euclidean distance (OVCAR4)
CCCC(=O)Nc1cccc(NC(=O)c2ccccc2Br)c1,1.43,1.02,1.04,1.14,1.27,0.946
O=C(NOCC1CC1)c1ccc(F)c(F)c1Nc1ccc(I)cc1Cl,2.48,3.7,2.78,2.12,2.22,2.06
Cc1nc(Nc2ncc(C(=O)Nc3c(C)cccc3Cl)s2)cc(N2CCN(CCO)CC2)n1 [Dasatinib hydrochloride],3.83,4.46,4.71,3.53,2.21,4.45
CNC(=O)c1ccc(C)c(-n2c(C)cc(OCc3ccc(F)cc3F)c(Br)c2=O)c1,1.33,1.29,0.844,1.55,1.94,1.07
NC(=O)c1cccnc1 [Nicotinamide (Vitamin B3)],0.857,0.597,2.86,0.938,0.669,1.28
CC(CCc1ccccc1)NCC(O)c1ccc(O)c(C(N)=O)c1 (stereo not given) [Labetalol HCl],1.08,0.727,0.701,1.03,0.361,1.22
CC(C)(F)C[C@H](N[C@@H](c1ccc(-c2ccc(S(C)(=O)=O)cc2)cc1)C(F)(F)F)C(=O)NC1(C#N)CC1 [Odanacatib (MK-0822)],0.533,2.1,0.7,0.656,1.37,0.985
COc1cc2nccc(Oc3ccc(NC(=O)NC4CC4)c(Cl)c3)c2cc1C(N)=O [lenvatinib Mesylate],1.2,1.1,1.71,3.39,0.829,2.16
Nc1c(CC(=O)O)cccc1C(=O)c1ccccc1 [Amfenac Sodium Monohydrate],1.3,0.843,0.909,1.46,0.424,1.11
C[C@H](N)[C@H](O)c1cccc(O)c1 [Metaraminol Bitartrate],0.87,0.731,0.8,1.26,0.768,0.946
N#CCCCSC(=N)N [Kevetrin hydrochloride],1.5,0.842,1.04,0.849,0.473,0.902
COc1cc2c(cc1OC)C(=O)C(CC1CCN(Cc3ccccc3)CC1)C2 (stereo not given) [Donepezil],0.813,1.25,0.73,0.785,1.27,1.27
N[C@H]1C[C@@H]1c1ccc(-c2cccc(O)c2)cc1,1.26,1.27,1.07,1.18,0.624,1.45
Nc1ccn([C@@H]2O[C@H](CO)[C@@H](O)[C@H]2O)c(=O)n1 [Cytidine],1.92,0.659,1.04,0.943,1.9,1
CC(C)(O)c1cc(Nc2cc(Oc3cn(C4CC4)nc3C3CCOCC3)ccn2)ccn1,0.999,0.879,1.32,1.38,1.09,1.36
CCC(=O)OCC(=O)[C@@]1(OC(=O)CC)[C@@H](C)C[C@H]2[C@@H]3CCC4=CC(=O)C=C[C@]4(C)[C@@]3(Cl)[C@@H](O)C[C@@]21C [Beclomethasone dipropionate],1.09,2.14,2.46,1.95,0.575,1.8
C[C@@H]1COCCN1c1cc(C2([S@](C)(=N)=O)CC2)nc(-c2cc[nH]c3nccc2-3)n1,2.52,2.73,2.21,3.12,2.29,2.88
CC(C)OC(=O)CCC/C=C\C[C@@H]1[C@@H](/C=C/[C@@H](O)COc2cccc(C(F)(F)F)c2)[C@H](O)C[C@@H]1O [Travoprost],0.945,0.886,0.732,1.11,1.07,1.25
O=C1C[C@@H](c2ccc(O[C@@H]3O[C@H](CO)[C@@H](O)[C@H](O)[C@H]3O)cc2)Oc2cc(O)ccc21 [Liquiritin],1.07,0.817,0.781,1.59,0.642,1.16
Cc1ccc(NC(=O)c2ccc(CN3CCN(C)CC3)cc2)cc1Nc1nccc(-c2cccnc2)n1 [Imatinib Mesylate (STI571)],1.63,2,1.67,2.28,1.61,1.55
CCC(=O)NS(=O)(=O)c1ccc(-c2c(-c3ccccc3)noc2C)cc1 [Parecoxib],0.575,0.57,0.471,1.11,0.593,0.719
Nc1nc(Cl)nc2c1ncn2[C@@H]1O[C@H](CO)[C@@H](O)[C@@H]1F [Clofarabine],3.26,2.36,2.96,3.41,3.02,3.09
O=c1c(-n2ccnn2)c[nH]n1-c1cc(N2CCOCC2)ncn1 [Molidustat (BAY 85-3934)],1.15,0.806,1.01,1.09,0.627,1.19
O=C(O)CC1CC(c2ccccc2)=NO1 (stereo not given),0.76,1.81,1.27,1.31,0.596,0.844
CCCCS(=O)(=O)N[C@@H](Cc1ccc(OCCCCC2CCNCC2)cc1)C(=O)O [Tirofiban Hydrochloride],1,1.07,1.77,1.22,0.871,1.39

# — the supplement of paper PMC10127200
